Results published in PubChem BioAssay AID2283176 (EPA ToxCast).
Results filed as inconclusive are left out. Activity calls are given as the source filed them. How the source made its calls: active means hit-call score of the fitted dose curve at least 0.9, where 1 is the maximum; inconclusive means response in the unintended direction; inactive means score below 0.9.

Target: human MAP Kinase-Activated Protein Kinase 5 (MAPKAPK5), MAPKAPK5 (gene 8550) (UniProt Q8IW41)
Assay: NVS_ENZ_hMAPKAPK5: NovaScreen (NVS) Enzymatic Assay for human MAP Kinase-Activated Protein Kinase 5 (MAPKAPK5)
Method: NVS_ENZ_hMAPKAPK5 is a biochemical, single-readout assay that uses extracted gene-proteins in a cell-free assay. Measurements were taken 1 hour after chemical dosing in a 384-well plate.NVS_ENZ_hMAPKAPK5 is one of one assay component(s) measured or calculated from the NVS_ENZ_hMAPKAPK5 assay. It is designed to make measurements of enzyme activity, a form of enzyme reporter, as detected with fluorescence intensity signals by Fluorescence and electrophoretic mobility shift technology.Data from the assay component NVS_ENZ_hMAPKAPK5 was analyzed into 1 assay endpoint. This assay endpoint, NVS_ENZ_hMAPKAPK5, was analyzed in the positive analysis fitting direction relative to DMSO as the negative control and baseline of activity. Using a type of enzyme reporter, loss-of-signal activity can be used to understand changes in the enzymatic activity as they relate to the gene MAPKAPK5. Furthermore, this assay endpoint can be referred to as a primary readout, because this assay […]. To generalize the intended target to other relatable targets, this assay endpoint is annotated to the kinase intended target family, where the subfamily is serine/threonine kinase.
Binding assays used specific radioligands (tritiated, iodinated) with non-radioactive competitive displacement ligands in agonist or antagonist protocols (as indicated) and various reference compounds and inhibitors to titrate specific binding to receptors and transporters. Most enzyme assays (CYPs, kinases, phosphatases, proteases, HDACs) used recombinant protein and specific substrates (fluorescence mostly, some colorimetric and radioactive) and inhibitors, followed by a biochemical separation of substrate and product. All assays for the biochemical HTS were initially run in duplicate at a single concentration (10 uM for CYP450 assays and 25 uM for all others). Assay-chemical combinations meeting a pre-defined threshold (e.g., 30% inhibition and other criteria defined below) were then run in singleton concentration-response format with maximum concentration of 20 uM for CYPs and 50 uM for all others. Each assay was run with positive and negative controls, and concurrent controls on every plate. The follow-up (secondary) screen tested active chemical-pairs in concentration series, as well as a few additional assays not tested in the primary screen, some selected negative inactives, and several cases re-run in the concentration series for confirmatory purposes.

Sequence of human MAP Kinase-Activated Protein Kinase 5 (MAPKAPK5), MAPKAPK5 (gene 8550) (Q8IW41 whole entry, looked up): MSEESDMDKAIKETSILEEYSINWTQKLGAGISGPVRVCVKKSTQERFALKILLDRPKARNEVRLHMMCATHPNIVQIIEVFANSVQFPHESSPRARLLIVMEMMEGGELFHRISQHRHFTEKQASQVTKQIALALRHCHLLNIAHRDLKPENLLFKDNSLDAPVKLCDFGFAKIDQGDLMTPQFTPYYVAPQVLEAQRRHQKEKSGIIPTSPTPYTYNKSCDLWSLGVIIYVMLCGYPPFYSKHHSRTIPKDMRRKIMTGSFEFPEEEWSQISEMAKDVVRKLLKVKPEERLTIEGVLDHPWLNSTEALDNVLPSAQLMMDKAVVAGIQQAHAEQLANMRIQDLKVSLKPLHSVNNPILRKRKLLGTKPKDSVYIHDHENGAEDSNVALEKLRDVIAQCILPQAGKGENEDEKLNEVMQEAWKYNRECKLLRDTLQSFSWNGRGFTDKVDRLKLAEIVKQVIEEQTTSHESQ

outcome, inactive:
CCOC(=O)[C@H](C)Oc1ccc(Oc2nc3ccc(Cl)cc3o2)cc1, CCN(CC)C(=O)c1cccc(C)c1, O=C(Nc1ccc([N+](=O)[O-])cc1Cl)c1cc(Cl)ccc1O

AC50, active:
N#CSCSc1nc2ccccc2s1 14.7 µM, S=C(S)NCCNC(=S)S.[Mn+2].[S-]C([S-])=NCCN=C([S-])[S-].[Zn+2] 2.41 µM, O=C(O)C1(C(=O)Nc2ccc(Cl)cc2Cl)CC1 19.1 µM, S=C([S-])NCCNC(=S)[S-].[Mn+2] 0.789 µM
